miR-122 sensor: blocks miR-122 activity in Huh7 sensor cells. activation (reporter increase), % at 12.5 µM. AID 602342. hit rate 0.3% among 340,000. Huh7 miR-122 Renilla luciferase sensor, 48 h; neutral wells = 0, positive control = 100;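 active = mean replicate activation score at least 90 and every replicate individually at or above 90; inconclusive = only one of the two criteria met; inactive = neither criterion met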;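 note: higher luciferase means less miR-122 activity so hits act as miR-122 inhibitors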
MITF TRPM1 HTS: activators of MITF-driven TRPM1 promoter activity in SK-MEL-5 cells; SK-MEL-5 TRPM1-promoter luciferase, 24 h; % of positive control, neutral wells = 0; activation, % at 12.5 µM; hit rate 0.75% among 300,000; AID 588334;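 active = mean activation of at least 80% with every replicate also reaching 80%; inconclusive = mean reaches 80% but some replicate falls short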
HIV Env fusion: inhibitors of HIV Env-mediated cell fusion | inhibition, % at 12.3 µM | HeLa-JRFL Env/CEM21 cell fusion, luciferase | AID 651610 | hit rate 1.1% among 360,000;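 active = mean replicate inhibition score of at least 50 and every replicate individually at or above 50; inconclusive = only one of the two criteria met; inactive = mean below 50 and not all replicates reaching 50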
esBAF inh: SWI/SNF esBAF complex inhibition; mouse ES cells, Bmi1-luciferase knock-in reporter, 24 h; 100% = twice the neutral-well signal; hit rate 2% among 350,000; reporter increase, % at 12.5 µM; AID 602393; in the data active = activation above about 40%; inconclusive = no clear call, values can overlap the other calls;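 note: a rise in the Bmi1 reporter signal indicates esBAF inhibition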
Wnt act: activates Wnt/beta-catenin signaling in a reporter cell assay; activation, % at 9.35 µM; activator, plate reader; hit rate 1.2% among 300,000; in the data active = activation above about 30%, passing the limit was not always enough; inconclusive = no clear call, values can overlap the other calls
Of the large screens only hits and unclear results are named; the others gave an inactive call; [ ] = remark or other dose. Only some compounds are listed: those with a hit (about 3.4% of all), similar ones and a draw of the others.

O=C(CC1CC1)Nc1ccc2c(c1)[C@H]1C[C@H](CC(=O)NC3CCCCC3)O[C@@H](CO)[C@H]1O2	none (no result: MITF TRPM1 HTS, Wnt act)
COc1ccc(NC(=O)/C=C/c2cccc(C(F)(F)F)c2)cn1	none (no result: miR-122 sensor)
COC(=O)c1ccc2c(=O)n(CC3CCCO3)c(SCC(=O)Nc3ccccc3Cl)nc2c1 (stereo unspecified)	esBAF inh 50 (no result: MITF TRPM1 HTS, Wnt act)
Cc1csc(SCC(=O)c2c(N)n(CC(C)C)c(=O)n(C)c2=O)n1	HIV Env fusion 90 (no result: Wnt act)
Cc1ccc(NC(=O)c2cc(N(C)C)ccc2[P+](=O)O)cc1	esBAF inh 45 (no result: HIV Env fusion)
Cn1ccsc1=NC(=O)c1ccc(S(=O)(=O)C(F)F)cc1	esBAF inh 58.5
COc1ccc(/C=N/Nc2nc3ccccc3s2)cc1O	none (no result: miR-122 sensor, esBAF inh)
O=C(N/N=C/c1ccc([N+](=O)[O-])s1)c1cccc(Br)c1	HIV Env fusion 66.1 (no result: esBAF inh, Wnt act)
Oc1c(C(c2ccccn2)N2CCCCC2)cc(Cl)c2cccnc12 (stereo unspecified)	Wnt act 59 (no result: esBAF inh)
O=C(Nc1ccc(CN2CCOCC2)cc1)c1ccc(-c2cccc(Cl)c2)o1	HIV Env fusion 77
COc1ccc(/C=C2/CCc3ccccc3C2=O)cc1OC	HIV Env fusion 58, Wnt act 50
Cc1cc(C)n2nc(-c3cccc(Br)c3)cc2n1	esBAF inh inconclusive
C[C@H]1CN([C@@H](C)CO)S(=O)(=O)c2ccc(C#Cc3ccccc3)cc2O[C@@H]1CN(C)S(=O)(=O)c1cn(C)cn1	none (no result: MITF TRPM1 HTS, Wnt act)
O=C(Nc1ccccc1)N1CCc2ccccc2C1	esBAF inh 44.5, Wnt act 54.2
Cc1ccc(CCNC(=O)C2CC(c3ccccc3[N+](=O)[O-])=NO2)cc1 (stereo unspecified)	none
Cc1oc(-c2ccc(Cl)cc2)nc1CN1CCCC(C(=O)NCc2ccccn2)C1 (stereo unspecified)	none (no result: MITF TRPM1 HTS)
C[C@@H]1CCCCO[C@@H](CN(C)Cc2ccc(C(F)(F)F)cc2)[C@H](C)CN([C@H](C)CO)C(=O)c2cc(NS(=O)(=O)c3ccc(Cl)cc3)ccc2O1	HIV Env fusion 61[16.7 µM] (no result: MITF TRPM1 HTS, Wnt act)
C/C=C1\COC(C(=O)NCc2cccc(OC)c2OC)(C(F)(F)F)C=C1C=C1CCCCC1 (stereo unspecified)	HIV Env fusion 71
COc1cc([N+](=O)[O-])ccc1NC(=O)Nc1cnccn1	HIV Env fusion 57.5 (no result: esBAF inh)
Cc1ccc(S(=O)(=O)Nc2ccc3c(c2)C(=O)N([C@H](C)CO)C[C@H](C)[C@@H](CN(C)Cc2ccccc2)OCCCC[C@@H](C)O3)cc1	none (no result: MITF TRPM1 HTS, Wnt act)
CCCNC(=O)N1[C@@H]2CN(C(=O)c3cccnc3)c3ccccc3[C@@H]2[C@@H]1CO	none (no result: MITF TRPM1 HTS, HIV Env fusion, Wnt act)
Cc1ccc(C2=NN(S(=O)(=O)c3ccccc3)C(c3ccccc3O)C2)cc1 (stereo unspecified)	none (no result: miR-122 sensor, esBAF inh)
O=C(NCCOc1ccccc1F)c1cc([N+](=O)[O-])ccc1N1CCOCC1	HIV Env fusion 63
CCN(CCS(=O)(=O)c1ccc(Cl)cc1)C(=O)Nc1ccccc1	none (no result: MITF TRPM1 HTS)
C/C(=N\NC(=O)c1ccc(Cn2cc(Br)cn2)o1)c1ccc(NC(=O)c2ccoc2C)cc1	esBAF inh 47 (no result: miR-122 sensor, HIV Env fusion)
Cc1ccc(F)cc1S(=O)(=O)N[C@@H]1CCN(C(=O)c2ccc(OC(C)C)cc2)C1	none (no result: miR-122 sensor, MITF TRPM1 HTS, esBAF inh, Wnt act)
O=C(C[C@H]1C[C@@H]2c3cc(NC(=O)C4CCOCC4)ccc3O[C@@H]2[C@H](CO)O1)NCc1cccc(F)c1	none (no result: MITF TRPM1 HTS, Wnt act)
COc1ccccc1CNC(=O)C[C@H]1CC[C@H]2[C@H](COc3ccc(NC(=O)Nc4ccc(F)c(F)c4)cc3C(=O)N2C)O1	none (no result: MITF TRPM1 HTS, HIV Env fusion, Wnt act)
CCC(=O)N(Cc1cc2ccccc2[nH]c1=O)C(C)C	none (no result: miR-122 sensor, HIV Env fusion, Wnt act)
CC(C)(C)c1ccccc1NC(=O)C1=COCCO1	none
CC(C)(C)C(=O)NNC(=O)c1cc2sccc2s1	Wnt act 41 (no result: miR-122 sensor, esBAF inh)
Cc1ccsc1/C=N/Nc1ncc(Cl)cc1Cl	esBAF inh 55 (no result: MITF TRPM1 HTS, HIV Env fusion)
O=C(Nc1ccc(N2CCOCC2)cc1)c1cc2ccccc2o1	esBAF inh 46 (no result: miR-122 sensor, HIV Env fusion, Wnt act)
CO[C@@H]1CN(C)C(=O)c2cc(NC(=O)C3CC3)ccc2OC[C@H](C)N(Cc2ccncc2)C[C@H]1C	none (no result: MITF TRPM1 HTS, HIV Env fusion, Wnt act)
CCCn1c(COc2ccc(C(=O)O)cc2)nc2ccccc21	none
COc1ccc(C2=NN3C(C2)c2ccccc2OC3c2cccs2)cc1 (stereo unspecified)	Wnt act 49 (no result: miR-122 sensor, esBAF inh)

Screening data (PubChem)
